Source: PubChem BioAssay AID1159580 (chemical genetic matrix, 2015)
About 2,000 (36%) of roughly 5,500 compounds were called active. Another 18% or so got no clear call; they are omitted. This is one part of the list. Unmarked numbers belong to inactive results. No stated cut-off is given here; in the data, active means normalized growth mostly below about 0.91 (no sharp cut-off); inconclusive means no clear call, values can overlap the other calls; inactive means mostly above about 0.92.

Assay: chemical genetic growth profiling, strain panel (AID 1159580);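 further: tested at 20 µM; growth read once vehicle control cultures reached saturation at 30 °C; 1 = growth at the plate median or of vehicle wells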
Details: growth OD
[1] = S. cerevisiae deletion strains, locus YDL101C, strain DUN1, stronger effect = lower value
[2] = S. cerevisiae deletion strains, locus YHR030C, strain SLT2, stronger effect = lower value

SMILES: Cc1c(C(=O)O)cc(-c2ccccc2)n1-c1ccccc1
- normalized growth (S. cerevisiae deletion strains, locus YAL013W, strain DEP1, stronger effect = lower value): 0.988
- normalized growth (S. cerevisiae deletion strains, locus YBR229C, strain ROT2, stronger effect = lower value): 1.01
- normalized growth [1]: 1
- normalized growth (S. cerevisiae deletion strains, locus YDR150W, strain NUM1, stronger effect = lower value): 0.892
- normalized growth (S. cerevisiae deletion strains, locus YEL061C, strain CIN8, stronger effect = lower value): 0.941
- normalized growth (S. cerevisiae deletion strains, locus YGR078C, strain PAC10, stronger effect = lower value): 0.999
- normalized growth [2]: 0.613 (active)
- normalized growth (S. cerevisiae deletion strains, locus YHR087W, strain rtc3, stronger effect = lower value): 0.985
- normalized growth (S. cerevisiae deletion strains, locus YJL187C, strain SWE1, stronger effect = lower value): 0.988
- normalized growth (S. cerevisiae deletion strains, locus YJR043C, strain POL32, stronger effect = lower value): 0.999
- normalized growth (S. cerevisiae deletion strains, locus YJR075W, strain HOC1, stronger effect = lower value): 0.959
- normalized growth (S. cerevisiae deletion strains, locus YKL190W, strain CNB1, stronger effect = lower value): 0.975
- normalized growth (S. cerevisiae deletion strains, locus YLR039C, strain RIC1, stronger effect = lower value): 0.674 (active)
- normalized growth (S. cerevisiae deletion strains, locus YLR058C, strain SHM2 (second series), stronger effect = lower value): 1.01
- normalized growth (S. cerevisiae deletion strains, locus YLR085C, strain ARP6, stronger effect = lower value): 0.654 (active)
- normalized growth (S. cerevisiae deletion strains, locus YLR262C, strain YPT6, stronger effect = lower value): 0.66 (active)
- normalized growth (S. cerevisiae deletion strains, locus YML094W, strain GIM5, stronger effect = lower value): 0.945
- normalized growth (S. cerevisiae deletion strains, locus YMR219W, strain ESC1, stronger effect = lower value): 0.998
- normalized growth (S. cerevisiae deletion strains, locus YMR263W, strain SAP30, stronger effect = lower value): 0.981
- normalized growth (S. cerevisiae deletion strains, locus YMR307W, strain GAS1, stronger effect = lower value): 0.467 (active)
- normalized growth (S. cerevisiae deletion strains, locus YNL153C, strain GIM3, stronger effect = lower value): 0.952
- normalized growth (S. cerevisiae deletion strains, locus YNL298W, strain CLA4 (second series), stronger effect = lower value): 0.869
- normalized growth (S. cerevisiae deletion strains, locus YNL322C, strain KRE1, stronger effect = lower value): 1
- normalized growth (S. cerevisiae deletion strains, locus YNR030W, strain Alg12, stronger effect = lower value): 0.923
- normalized growth (S. cerevisiae deletion strains, locus YOL006C, strain TOP1, stronger effect = lower value): 0.85
- normalized growth (S. cerevisiae deletion strains, locus YPL055C, strain LGE1, stronger effect = lower value): 0.865
- normalized growth (S. cerevisiae deletion strains, locus YPL241C, strain CIN2, stronger effect = lower value): 0.907
- normalized growth (S. cerevisiae deletion strains, locus YPR135W, strain CTF4, stronger effect = lower value): 0.64 (active)
- normalized growth (S. cerevisiae strains, strain wild type, stronger effect = lower value): 0.987

SMILES: Cc1c(C(=O)N2CCCCC2)cc(-c2ccccc2)n1-c1ccccc1
- normalized growth (S. cerevisiae deletion strains, locus YAR019C, strain CDC15, stronger effect = lower value): 0.964
- normalized growth (S. cerevisiae deletion strains, locus YBL105C, strain PKC1, stronger effect = lower value): 0.975
- normalized growth (S. cerevisiae deletion strains, locus YBR135W, strain CKS1, stronger effect = lower value): 0.969
- normalized growth (S. cerevisiae deletion strains, locus YBR136W, strain MEC1, stronger effect = lower value): 0.969
- normalized growth (S. cerevisiae deletion strains, locus YBR160W, strain CDC28, stronger effect = lower value): 0.959
- normalized growth (S. cerevisiae deletion strains, locus YDL017W, strain CDC7, stronger effect = lower value): 0.973
- normalized growth (S. cerevisiae deletion strains, locus YDL028C, strain MPS1, stronger effect = lower value): 0.946
- normalized growth [1]: 0.969
- normalized growth (S. cerevisiae deletion strains, locus YDL108W, strain KIN28, stronger effect = lower value): 0.968
- normalized growth (S. cerevisiae deletion strains, locus YDL132W, strain cdc53, stronger effect = lower value): 0.973
- normalized growth (S. cerevisiae deletion strains, locus YDL214C, strain PRR2, stronger effect = lower value): 0.908
- normalized growth (S. cerevisiae deletion strains, locus YDR052C, strain DBF4, stronger effect = lower value): 0.983
- normalized growth (S. cerevisiae deletion strains, locus YDR054C, strain cdc34, stronger effect = lower value): 0.968
- normalized growth (S. cerevisiae deletion strains, locus YDR226W, strain ADK1, stronger effect = lower value): 0.962
- normalized growth (S. cerevisiae deletion strains, locus YDR477W, strain SNF1, stronger effect = lower value): 0.908
- normalized growth (S. cerevisiae deletion strains, locus YER123W, strain YCK3, stronger effect = lower value): 0.896
- normalized growth (S. cerevisiae deletion strains, locus YER133W, strain GLC7, stronger effect = lower value): 0.924
- normalized growth (S. cerevisiae deletion strains, locus YFL009W, strain cdc4, stronger effect = lower value): 0.952
- normalized growth (S. cerevisiae deletion strains, locus YFL029C, strain CAK1, stronger effect = lower value): 0.967
- normalized growth (S. cerevisiae deletion strains, locus YFR003C, strain YPI1, stronger effect = lower value): 0.976
- normalized growth (S. cerevisiae deletion strains, locus YFR019W, strain FAB1, stronger effect = lower value): 0.944
- normalized growth (S. cerevisiae deletion strains, locus YFR028C, strain CDC14, stronger effect = lower value): 0.968
- normalized growth (S. cerevisiae deletion strains, locus YGR040W, strain KSS1, stronger effect = lower value): 0.897
- normalized growth (S. cerevisiae deletion strains, locus YGR052W, strain FMP48, stronger effect = lower value): 0.947
- normalized growth (S. cerevisiae deletion strains, locus YGR092W, strain DBF2, stronger effect = lower value): 0.855
- normalized growth [2]: 0.676 (active)
- normalized growth (S. cerevisiae deletion strains, locus YHR079C, strain IRE1, stronger effect = lower value): 0.822
- normalized growth (S. cerevisiae deletion strains, locus YHR082C, strain KSP1, stronger effect = lower value): 0.901
- normalized growth (S. cerevisiae deletion strains, locus YHR205W, strain SCH9, stronger effect = lower value): 0.828
- normalized growth (S. cerevisiae deletion strains, locus YIL147C, strain SLN1, stronger effect = lower value): 0.951
- normalized growth (S. cerevisiae deletion strains, locus YJL095W, strain BCK1, stronger effect = lower value): 0.837
- normalized growth (S. cerevisiae deletion strains, locus YJL128C, strain PBS2, stronger effect = lower value): 0.922
- normalized growth (S. cerevisiae deletion strains, locus YJL157C, strain FAR1, stronger effect = lower value): 0.933
- normalized growth (S. cerevisiae deletion strains, locus YJR016C, strain ILV3, stronger effect = lower value): 0.975
- normalized growth (S. cerevisiae deletion strains, locus YJR066W, strain TOR1 (second series), stronger effect = lower value): 0.912
- normalized growth (S. cerevisiae deletion strains, locus YJR066W, strain TOR1, stronger effect = lower value): 0.843
- normalized growth (S. cerevisiae deletion strains, locus YKL048C, strain ELM1, stronger effect = lower value): 0.928
- normalized growth (S. cerevisiae deletion strains, locus YKL067W, strain YNK1, stronger effect = lower value): 0.916
- normalized growth (S. cerevisiae deletion strains, locus YKL101W, strain HSL1, stronger effect = lower value): 0.884
- normalized growth (S. cerevisiae deletion strains, locus YKL193C, strain SDS22, stronger effect = lower value): 0.969
- normalized growth (S. cerevisiae deletion strains, locus YKL203C, strain TOR2, stronger effect = lower value): 0.981
- normalized growth (S. cerevisiae deletion strains, locus YLR113W, strain HOG1, stronger effect = lower value): 0.787 (active)
- normalized growth (S. cerevisiae deletion strains, locus YLR133W, strain CKI1, stronger effect = lower value): 0.921
- normalized growth (S. cerevisiae deletion strains, locus YLR403W, strain SFP1, stronger effect = lower value): 0.905
- normalized growth (S. cerevisiae deletion strains, locus YML070W, strain DAK1, stronger effect = lower value): 0.898
- normalized growth (S. cerevisiae deletion strains, locus YMR001C, strain CDC5, stronger effect = lower value): 0.944
- normalized growth (S. cerevisiae deletion strains, locus YMR205C, strain PFK2 (second series), stronger effect = lower value): 0.934
- normalized growth (S. cerevisiae deletion strains, locus YMR277W, strain FCP1, stronger effect = lower value): 0.943
- normalized growth (S. cerevisiae deletion strains, locus YNL006W, strain LST8, stronger effect = lower value): 0.965
- normalized growth (S. cerevisiae deletion strains, locus YNL020C, strain ARK1, stronger effect = lower value): 0.921
- normalized growth (S. cerevisiae deletion strains, locus YNL161W, strain CBK1, stronger effect = lower value): 0.972
- normalized growth (S. cerevisiae deletion strains, locus YNL183C, strain NPR1, stronger effect = lower value): 0.942
- normalized growth (S. cerevisiae deletion strains, locus YNL207W, strain RIO2, stronger effect = lower value): 0.974
- normalized growth (S. cerevisiae deletion strains, locus YNL222W, strain SSU72, stronger effect = lower value): 0.949
- normalized growth (S. cerevisiae deletion strains, locus YNL307C, strain MCK1 (second series), stronger effect = lower value): 0.881
- normalized growth (S. cerevisiae deletion strains, locus YOL078W, strain AVO1, stronger effect = lower value): 0.974
- normalized growth (S. cerevisiae deletion strains, locus YOL136C, strain PFK27, stronger effect = lower value): 0.88
- normalized growth (S. cerevisiae deletion strains, locus YOR061W, strain CKA2, stronger effect = lower value): 0.918
- normalized growth (S. cerevisiae deletion strains, locus YOR119C, strain RIO1, stronger effect = lower value): 0.932
- normalized growth (S. cerevisiae deletion strains, locus YOR231W, strain MKK1, stronger effect = lower value): 0.823
- normalized growth (S. cerevisiae deletion strains, locus YOR329C, strain SCD5, stronger effect = lower value): 0.977
- normalized growth (S. cerevisiae deletion strains, locus YPL031C, strain PHO85, stronger effect = lower value): 0.891
- normalized growth (S. cerevisiae deletion strains, locus YPL153C, strain RAD53, stronger effect = lower value): 0.91
- normalized growth (S. cerevisiae deletion strains, locus YPL204W, strain HRR25, stronger effect = lower value): 0.899
- normalized growth (S. cerevisiae deletion strains, locus YPL209C, strain IPL1, stronger effect = lower value): 0.974
- normalized growth (S. cerevisiae deletion strains, locus YPL256C, strain CLN2, stronger effect = lower value): 0.8 (active)
- normalized growth (S. cerevisiae deletion strains, locus YPR025C, strain CCL1, stronger effect = lower value): 0.981
- normalized growth (S. cerevisiae deletion strains, locus YPR106W, strain ISR1, stronger effect = lower value): 0.958
- normalized growth (S. cerevisiae deletion strains, locus YPR111W, strain DBF20, stronger effect = lower value): 0.94
- normalized growth (S. cerevisiae deletion strains, strain NNK1, stronger effect = lower value): 0.962
- normalized growth (S. cerevisiae deletion strains, strain TSCII, stronger effect = lower value): 0.96
